{
  "source": "PubChem BioAssay AID686978",
  "about": "(National Center for Advancing Translational Sciences (NCATS), 2013)",
  "note": "Where “and” joins values, the source holds several entries; their conditions need not be identical. Identical values can stand only once. Hit rate of the full screen: of about 420,000 compounds, about 64,000 (15%) were called active. About 27% were inconclusive and are not listed. Calls come from the whole dose curve; as a rule, active = well fitted inhibition curve with a large enough effect; inconclusive = small, poorly fitted or top-dose-only effect; inactive = flat fitted curve, though single readings scatter. A selection follows. Where a call stands in place of a potency, no number is given. Potency is the fitted concentration of half-maximal effect.",
  "data": [
    {"experiment": "qHTS for Inhibitors of human tyrosyl-DNA phosphodiesterase 1 (TDP1): qHTS in cells in absence of CPT; note: nearly all actives have a fitted effect of over 55% in size", "conditions": "DT40 Tdp1-/- hTDP1 cells, no CPT, ATP luminescence, 48 h; activity change, negative = growth inhibition: at 46.2 µM (top of the series)", "procedure,_shortened": "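Seeded 400 DT40-hTDP1 cells/well (vehicle DMSO, no 20 nM CPT); pinned compounds; ≥48 hr at 37 °C; CellTiter-Glo luminescence as viability measure.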", "values": [
      {"smiles": "Cc1noc(C)c1COc1ccc2ccc(=O)oc2c1", "Potency": "inactive"},
      {"smiles": "O=C(OCc1nnc(-c2ccccc2)o1)c1ccc2c(c1)C(=O)N(CCc1ccccc1)C2=O", "Potency": "inactive"},
      {"smiles": "C/C=C\\C=C\\C(=O)N1CC2(CC(c3cccc(NC(=O)/C(C)=C\\C)c3)=NO2)C[C@H]1C(N)=O", "note": "(stereo not given in full)", "Potency": "inactive"},
      {"smiles": "Cc1ccc(Oc2cc(NC(=O)CCCn3nc(C)c([N+](=O)[O-])c3C)cc([N+](=O)[O-])c2)cc1", "Potency": "18.4 µM (active)"},
      {"smiles": "CC1CC(C)(C)n2c(O)c(N=NC(N)=S)c3cccc1c32", "note": "(stereo not given)", "Potency": "inactive"},
      {"smiles": "Clc1cccc(N=C2NN=C(c3ccc4c(c3)OCCO4)CS2)c1", "Potency": "10.3 µM (active)"},
      {"smiles": "Cc1nc2ccccc2n1CC(=O)N/N=C/c1cccnc1", "Potency": "inactive"},
      {"smiles": "Oc1c(Cl)cc(Cl)c(Cl)c1Cc1c(O)c(Cl)cc(Cl)c1Cl", "Potency": "4.22 µM (active) and 23.1 µM (active) and 2.59 µM (active)"},
      {"smiles": "O=C(Nc1ccccc1Cl)/C(Cl)=C(\\Cl)S(=O)c1ccccc1", "note": "(stereo not given)", "Potency": "0.206 µM (active)"},
      {"smiles": "Cc1ccc2nc(Nc3ccccc3)cc(C)c2c1", "Potency": "10.3 µM (active)"},
      {"smiles": "CCn1c(SCC(=O)Nc2nccs2)nnc1-c1ccco1", "Potency": "inactive"},
      {"smiles": "Cc1ccc(C)c(N2CCN(S(=O)(=O)c3c(C)[nH]c(C)c3C(=O)N3CCCC3)CC2)c1", "Potency": "23.1 µM (active)"},
      {"smiles": "O=C(NCCCNC(=O)c1ccccc1Cl)c1cnccn1", "Potency": "inactive"},
      {"smiles": "Cc1ccc(C)c(S(=O)(=O)Nc2cccc(-n3cnnn3)c2)c1", "Potency": "inactive"},
      {"smiles": "O=C(Nc1cccnc1)c1cc2cc(Br)ccc2oc1=O", "Potency": "inactive"},
      {"smiles": "O=C(Nc1ccc(Cl)cn1)c1cnn2cccnc12", "Potency": "inactive"},
      {"smiles": "O=C(NCc1cccc(CNC(=O)Nc2cccc(O)c2)c1)Nc1cccc(O)c1", "Potency": "inactive"},
      {"smiles": "O=C(NCCc1ccccc1)c1cnc2sc(N3CCCC3)nn2c1=O", "Potency": "20.6 µM (active)"},
      {"smiles": "COc1cc(/C=N/Nc2nc3ccccc3s2)ccc1O", "Potency": "1.3 µM (active)"},
      {"smiles": "Nc1nc(O)c(CC(=O)O)s1", "Potency": "inactive"},
      {"smiles": "CCC(C)NC(=O)c1cc(Cl)ccc1OC", "note": "(stereo not given)", "Potency": "inactive"},
      {"smiles": "Cc1ccc(C(=O)NC(=S)NCCN2CCOCC2)cc1", "Potency": "inactive"},
      {"smiles": "Cc1nc2c(c(C)nn2-c2ccccc2)c(C)c1C", "Potency": "inactive"},
      {"smiles": "Cc1cccc(C)c1N1C(=O)CN(Cc2ccccc2)C1=S", "Potency": "inactive"},
      {"smiles": "CCOc1ccc(NC(=O)C(=O)NCCc2csc3nc(-c4ccccc4F)nn23)cc1", "Potency": "inactive"},
      {"smiles": "C[C@]12C=CC(=O)C=C1CC[C@@H]1[C@@H]2C(=O)C[C@@]2(C)[C@H]1CC[C@]2(O)C(=O)CO", "Potency": "inactive"},
      {"smiles": "NS(=O)(=O)c1ccc(NC(=O)COC(=O)c2cc3ccccc3oc2=O)cc1", "Potency": "inactive"},
      {"smiles": "O=C(COC(=O)c1ccccn1)NNC(=O)c1ccc([N+](=O)[O-])cc1", "Potency": "inactive"},
      {"smiles": "NC(=S)N/N=C/c1ccc([N+](=O)[O-])cc1", "Potency": "inactive"},
      {"smiles": "CN(CC(=O)Nc1ccc(Cl)cc1)C(=O)CNC(=O)c1ccc2ccccc2c1", "Potency": "inactive"},
      {"smiles": "CC(C)(CNCC(O)c1ccccc1)N1CCOCC1", "note": "(stereo not given)", "Potency": "inactive"},
      {"smiles": "COc1ccc(S(=O)(=O)N2CCN(CC(=O)N3CCNC3=O)CC2)cc1OC", "Potency": "inactive"},
      {"smiles": "O=C1CCCC(O)=C1N=Nc1ccc(S(=O)(=O)N2CCOCC2)cc1", "Potency": "inactive"},
      {"smiles": "COc1ccc(C(=O)CN(C(=O)c2ccc(Cl)cc2)N2C(=O)c3ccccc3C2=O)cc1", "Potency": "inactive"},
      {"smiles": "Cc1cc(C(=O)COc2ccc(Br)cc2F)c(C)n1C1CC1", "Potency": "3.26 µM (active)"},
      {"smiles": "O=C(NC(=S)N1CCN(Cc2ccccc2)CC1)c1ccccc1", "Potency": "inactive"},
      {"smiles": "CCN(CCCNC(=O)c1cc(Nc2ccc(OC)cc2)nc2ccccc12)c1cccc(C)c1", "Potency": "20.6 µM (active)"},
      {"smiles": "CC1CCC(N2CC(=O)N(CCC3=CCCCC3)C(c3ccc(F)cc3)C2=O)CC1", "note": "(stereo not given)", "Potency": "10.3 µM (active)"},
      {"smiles": "Cc1c(NS(=O)(=O)c2ccc(Cl)cc2)c(=O)n(-c2ccccc2)n1C", "Potency": "inactive"},
      {"smiles": "CC1(C)CC(=O)C(C=NCCN2CCN(C(=S)Nc3cccc(Cl)c3)CC2)=C(O)C1", "Potency": "inactive"},
      {"smiles": "CCN(CC)c1nc(-c2ccccc2)cc(C(F)(F)F)c1C#N", "Potency": "inactive"},
      {"smiles": "Cn1c(SCC(=O)Nc2cccc(O)c2)nnc1-c1ccc(S(=O)(=O)N2CCOCC2)cc1", "Potency": "inactive"},
      {"smiles": "COc1ccc(CC(N)C(=O)NC2C(O)[C@H](n3cnc4c(N(C)C)ncnc43)O[C@@H]2CO)cc1", "note": "(stereo not given in full)", "Potency": "22.1 µM (active)"},
      {"smiles": "CCN1C(=NCCc2cccnc2)N[C@@H](c2ccccc2)[C@H](C(=O)OC)[C@H]1C", "Potency": "inactive"},
      {"smiles": "COc1ccccc1N(CC(=O)Nc1ccc(C(F)(F)F)cc1)S(C)(=O)=O", "Potency": "inactive"},
      {"smiles": "O=C(CN1CCN(c2ccc(F)cc2)CC1)Nc1ccccc1", "Potency": "inactive"},
      {"smiles": "CS(=O)(=O)c1ccc(Cl)c(NC(=O)COC(=O)c2cccc(S(=O)(=O)N3CCCC3)c2)c1", "Potency": "inactive"},
      {"smiles": "O=[N+]([O-])c1ccc(S(=O)(=O)Nc2cccc(-c3ccc(N4CCCC4)nn3)c2)cc1", "Potency": "inactive"},
      {"smiles": "COc1ccc(CNC(=O)COC(=O)c2sccc2C)cc1OC", "Potency": "inactive"},
      {"smiles": "CCOC(=O)C1=CCC2C(=O)N(Cc3ccccc3)C(=O)C12", "note": "(stereo not given)", "Potency": "inactive"},
      {"smiles": "CCOc1ccc(CN2CCCN(C)CC2)cc1", "Potency": "inactive"},
      {"smiles": "CCc1nn(CC(=O)Nc2cccc(C)c2C)c(=O)c2cc3sccc3n12", "Potency": "inactive"},
      {"smiles": "CCOC(=O)N1CCN(C(=O)c2cc3c(-c4ccc(Cl)cc4)nn(C)c3s2)CC1", "Potency": "11.6 µM (active)"},
      {"smiles": "CC1(C)CN(CCc2ccccc2)C(=O)[C@H]1CC(=O)Nc1ccc(Br)cc1", "Potency": "inactive"},
      {"smiles": "O=C(N/N=C/c1ccsc1)c1cc(O)cc(O)c1", "Potency": "inactive"},
      {"smiles": "C/C(CC(=O)Nc1ccc(C)cc1C)=N\\NC(=O)C(C)C", "Potency": "inactive"},
      {"smiles": "CN(C)C(=O)Cn1c(=O)n(S(=O)(=O)c2ccccc2)c2ccccc21", "Potency": "inactive"},
      {"smiles": "COCC(C)NCc1cc(Br)ccc1OC", "note": "(stereo not given)", "Potency": "inactive"},
      {"smiles": "Cc1nc(SCC(=O)Nc2cc(C)on2)c2c(C)c(C)sc2n1", "Potency": "inactive"},
      {"smiles": "O=C(Nc1cccc(C(F)(F)F)c1)c1cnccn1", "Potency": "inactive"},
      {"smiles": "O=C(CNC(=O)c1cc2c(s1)CCC2)Nc1ccccc1Br", "Potency": "inactive"},
      {"smiles": "Cc1cc(OC(=O)c2ccccc2)c([N+](=O)[O-])c(=O)[nH]1", "Potency": "inactive"},
      {"smiles": "COc1cccc(C(=O)Oc2cc(C)[nH]c(=O)c2[N+](=O)[O-])c1", "Potency": "inactive"},
      {"smiles": "CCc1c(C)[nH]c(=S)c(C#N)c1C", "Potency": "inactive"},
      {"smiles": "COC(=O)Cn1c(=NC(=O)CSCC(=O)Nc2cc(C)on2)sc2ccccc21", "Potency": "inactive"}
    ]}
  ]
}
